These compounds were tested against T1, UniProt Q8TE49 (assay: log2 ratio of Biotin-Ahx-Ub-VS probe labelling (fragment/DMSO); higher = less target engagement (more negative = stronger competition), active = hit call of the paper (q ≤ 0.05, log2 ratio ≤ -1)). Conditions: compound concentration: 200 uM; treatment time: 3 h.
T1 sequence (whole entry): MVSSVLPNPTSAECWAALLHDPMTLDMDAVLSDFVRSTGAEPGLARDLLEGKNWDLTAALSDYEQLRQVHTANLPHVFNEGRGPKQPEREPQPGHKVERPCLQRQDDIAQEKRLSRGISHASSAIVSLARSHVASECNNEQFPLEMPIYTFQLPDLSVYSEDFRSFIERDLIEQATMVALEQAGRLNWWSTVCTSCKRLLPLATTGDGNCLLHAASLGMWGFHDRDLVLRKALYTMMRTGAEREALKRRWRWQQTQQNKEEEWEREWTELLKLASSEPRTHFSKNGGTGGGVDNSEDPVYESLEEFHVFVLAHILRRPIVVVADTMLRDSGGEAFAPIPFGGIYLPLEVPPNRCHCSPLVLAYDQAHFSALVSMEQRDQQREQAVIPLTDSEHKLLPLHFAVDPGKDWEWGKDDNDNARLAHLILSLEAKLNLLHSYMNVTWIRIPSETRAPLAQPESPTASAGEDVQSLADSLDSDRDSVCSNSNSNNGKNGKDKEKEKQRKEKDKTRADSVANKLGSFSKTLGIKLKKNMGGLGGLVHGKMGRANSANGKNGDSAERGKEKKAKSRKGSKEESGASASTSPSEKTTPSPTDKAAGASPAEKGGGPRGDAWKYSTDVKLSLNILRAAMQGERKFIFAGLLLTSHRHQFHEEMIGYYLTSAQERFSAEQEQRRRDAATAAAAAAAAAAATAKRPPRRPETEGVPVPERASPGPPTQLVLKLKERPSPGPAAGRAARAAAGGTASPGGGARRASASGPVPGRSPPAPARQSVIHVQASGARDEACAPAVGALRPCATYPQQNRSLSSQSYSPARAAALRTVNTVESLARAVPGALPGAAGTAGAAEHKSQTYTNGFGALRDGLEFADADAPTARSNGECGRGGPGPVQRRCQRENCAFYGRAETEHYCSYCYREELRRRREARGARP
How it was run: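 HEK293T lysate, 495 µg per sample in Tris/CHAPS/IGEPAL buffer with protease inhibitors, was treated in triplicate with fragment at 200 µM or vehicle for 3 h and then with Biotin-Ahx-Ub-VS at 0.5 µM final for 1 h. Labelled DUBs were NeutrAvidin-enriched, digested with LysC and trypsin, and run by diaPASEF LC-MS/MS. Spectronaut label-free quantities were global-median-normalised, and values are average log2 fragment/vehicle ratios by unpaired t-test on proteins with ≥2 unique peptides.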

log2 ratio of Biotin-Ahx-Ub-VS probe labelling, inactive:
CNC(=O)C1(NC(=O)CCl)CCCCC1 -0.591
Cl.O=C(CCl)N1CCC(n2nc3ccccc3n2)CC1 -0.712
O=C(CCl)NC(Cn1ccccc1=O)c1ccccc1 (centres undefined) -0.0581
O=C(CCl)N1CC=C(c2c[nH]c3ccccc23)CC1 -0.72
O=C(CCl)NC1CCC(C(F)(F)F)CC1 (centres undefined) -0.706
Cc1ccc2nnc(CNC(=O)CCl)n2c1 -0.36
Cl.Cn1nccc1C(NC(=O)CCl)c1ccccc1 (centres undefined) -0.655
O=C(CCl)Nc1ccc(F)cc1F -0.55
O=C(CCl)N1CCOC2(CCC2)CC1 -0.472
CC(NC(=O)CCl)c1cccc(Cl)c1 (centres undefined) -0.632
O=C(CCl)NCC1(c2ccccc2)CC1 -0.408
Cc1cccn2cc(CCNC(=O)CCl)nc12.Cl -0.332
O=C(CCl)N1CCCCC12CCOCC2 -0.444
Cl.O=C(CN1CCN(C(=O)CCl)CC1)Nc1ccc(F)cc1 -0.19
O=C(CCl)NCCc1ccc2c(c1)OCCO2 -0.327
O=C(CCl)NC1(c2ccc3c(c2)OCCO3)CCCC1 -0.447
COCC[C@@H](NC(=O)CCl)c1ccccc1 -0.208
Cl.Cn1ncc2c1CC(NC(=O)CCl)CC2 (centres undefined) -0.377
CCC1c2ccsc2CCN1C(=O)CCl (centres undefined) -0.771
Cc1cccnc1NC(=O)C1CCN(C(=O)CCl)CC1.Cl -0.254
O=C(CCl)N1CCCC2CCCCC21 (centres undefined) -0.126
Cl.Cn1cnc2cc(CNC(=O)CCl)ccc21 -0.354
Cl.Cn1c(CNC(=O)CCl)nc2cccnc21 -0.488
N#Cc1ccc(Cl)cc1NC(=O)CCl -0.577
CN(C(=O)CCl)c1nc2ccccc2s1 -0.558
Cc1n[nH]c(=O)c2c(NC(=O)CCl)oc(C)c12 -0.575
CC(=O)Nc1ccc(NC(=O)CCl)cc1 -0.811
O=C(CCl)N1CCOC2(CCC2)C1 -0.696
Cl.O=C(CCl)N1CCc2ncncc2C1 -0.964

log2 ratio of Biotin-Ahx-Ub-VS probe labelling, active:
N#Cc1ccccc1N1CCN(C(=O)CCl)CC1 -1.29
Cc1n[nH]c2c1CN(C(=O)CCl)CC2 -1.43
CC1(NC(=O)CCl)CCS(=O)(=O)C1 (centres undefined) -1.44
CN(CCc1ncc(Br)cn1)C(=O)CCl.Cl -1.75
CC(NC(=O)CCl)c1ccc2[nH]ncc2c1 (centres undefined) -1.1
